# Laboratory results published in PubChem BioAssay (EPA / NIEHS).
# Inconclusive results are not listed. More than one record can exist for a structure, and the calls need not agree. Calls of active or inactive are those of the source. Rule for the calls, unless noted: active = hit-call score of the fitted dose curve at least 0.9, where 1 is the maximum; inconclusive = response in the unintended direction; inactive = score below 0.9.
# Assays:
# [1] = molecular target: rat Peripheral-type Benzodiazepine Receptor (PBR), Tspo (gene 24230) (UniProt P16257); assay: NVS_MP_rPBR: NovaScreen (NVS) Membrane Protein Assay for rat Peripheral-type Benzodiazepine Receptor (PBR) (AID 2283335)
# Method in brief: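 Rat kidney membranes; radioligand binding with displacement, filter-based scintillation counting, 1 h incubation. Primary screen in duplicate at 25 uM, actives followed in concentration series; loss of binding vs DMSO.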
# [2] = molecular target: bovine Estrogen Receptor (ER), ESR1 (gene 407238) (UniProt P49884); assay: NVS_NR_bER: NovaScreen (NVS) Nuclear Receptor Binding Assay for bovine Estrogen Receptor (ER) (AID 2283345);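 note: actives lower the bound radioligand count which means they displace the ER ligand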
# Method in brief: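 Cell-free radioligand binding with receptor from bovine uterine membranes, read by scintillation counting 18 h after dosing. Loss of specific binding was scored against DMSO; primary screen at 25 uM in duplicate, actives then run as concentration series.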
# [3] = molecular target: Estrogen receptor (Homo sapiens) (UniProt P03372); assay: NVS_NR_hER: NovaScreen (NVS) Nuclear Receptor Binding Assay for human Estrogen Receptor (ER) (AID 2283348)
# Method in brief: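 Radioligand competitive displacement binding to estrogen receptor from MCF7 extract, cell-free; 18 h after dosing, scintillation read-out. Primary screen in duplicate at 25 uM; actives followed up in concentration series; loss of signal vs DMSO.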
# [4] = molecular target: Estrogen receptor (Homo sapiens) (UniProt P03372); assay: OT_ER_ERaERa_0480: Odyssey Thera (OT) 8-hour HEK293T Protein-Complementation Assay for Estrogen Receptor-alpha/-alpha Homodimer (AID 2283351);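 note: rise in fluorescence from reassembled reporter fragments on ERα LBD homodimer in nucleus or whole cell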
# Method in brief: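 HEK293T, stable ERα LBD (aa 310-547) PCA homodimer; 8 h compound exposure; fluorescence intensity, laser scanning cytometer; positive fitting direction, DMSO baseline.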
# [5] = NVS_IC_rCaBTZCHL: NovaScreen (NVS) Ion Channel Assay for Calcium Channel, Type L, Benzothiazepine Site (CaBTZCHL) (AID 2283337)
# Method in brief: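 Scintillation counting of filter-bound radioligand gave the read-out, with reduced binding versus DMSO scored as activity. Membranes came from rat cortex and were read 1.5 h after compound addition. Chemicals were screened first in duplicate at 25 uM.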
# [6] = test system: guinea pig Histamine Receptor (H2), gene 100729734; assay: NVS_GPCR_gH2: NovaScreen (NVS) G Protein-Coupled Receptor Assay for guinea pig Histamine Receptor (H2) (AID 2283342)
# Method in brief: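 Radioligand displacement on guinea pig striatal membranes, 1 h after dosing, filter-based scintillation counting; loss of signal versus DMSO. Single-point screen at 25 uM in duplicate, then concentration-response up to 50 uM.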
# [7] = molecular target: Bile acid receptor (Homo sapiens) (UniProt Q96RI1); assay: NVS_NR_hFXR_Antagonist: NovaScreen (NVS) Nuclear Receptor Binding Assay for human Farnesoid X Receptor Antagonism (FXR) (AID 2283350)
# Method in brief: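 Cell-free TR-FRET ligand-binding read-out on human FXR (NR1H4) in antagonist mode, measured 1 h after dosing. Primary screen in duplicate at 25 uM, actives retested in concentration series; signal loss scored versus DMSO.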
# [8] = molecular target: rat Thyrotropin Releasing Hormone Receptor (TRH), Trhr (gene 25570) (UniProt Q01717); assay: NVS_GPCR_rTRH: NovaScreen (NVS) G Protein-Coupled Receptor Assay for rat Thyrotropin Releasing Hormone Receptor (TRH) (AID 2283329);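 note: hit means lower bound tracer signal versus DMSO baseline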
# Method in brief: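 Cell-free radioligand binding on rat forebrain membranes; bound tracer measured by filter-based scintillation counting 4 hours after dosing. Loss of signal versus DMSO baseline indicates displacement; primary screen at 25 uM in duplicate, actives then run in concentration series.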
# [9] = molecular target: Estrogen receptor (Homo sapiens) (UniProt P03372); assay: OT_ER_ERaERa_1440: Odyssey Thera (OT) 24-hour HEK293T Protein-Complementation Assay for Estrogen Receptor-alpha/-alpha Homodimer (AID 2283349);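 note: hits raise fluorescence above DMSO for agonists and antagonists alike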
# Method in brief: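 HEK293T cells stably expressing the human ER alpha ligand-binding domain (aa 310-547) as a homodimer PCA were dosed for 24 hours. Fluorescence intensity was read by laser scanning cytometry, and gain of signal was fitted relative to DMSO vehicle.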
# [10] = molecular target: bovine Gamma-Aminobutyric Acid Type A Receptor Agonist (GABAR Agonist), GABRA1 (gene 780973) (UniProt P08219); assay: NVS_LGIC_bGABAR_Agonist: NovaScreen (NVS) Ligand-Gated Ion Channel Assay for bovine Gamma-Aminobutyric Acid Type A Receptor Agonist (GABAR Agonist) (AID 2283338)
# Method in brief: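 Radioligand binding to bovine cerebellar membranes in agonist format, read by filter-based scintillation counting after 1 h. Primary screen in duplicate at 25 uM, with actives followed in concentration series. Gain of signal versus DMSO.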
# [11] = molecular target: rat Glycine Receptor, Strychnine-sensitive (GlyRStrySens), Glra1 (gene 25674) (UniProt P07727); assay: NVS_LGIC_rGlyRStrySens: NovaScreen (NVS) Ligand-Gated Ion Channel Assay for rat Glycine Receptor, Strychnine-sensitive (GlyRStrySens) (AID 2283341)
# Method in brief: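 Radioligand displacement on rat spinal cord membranes, 1 hr, filter scintillation read-out. Single-concentration duplicate screen at 25 uM; chemicals meeting threshold (e.g., 30% inhibition) rerun in concentration-response up to 50 uM. Loss of binding fitted versus DMSO.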
# [12] = molecular target: Glutamate receptor ionotropic, kainate 1 (Rattus norvegicus) (UniProt P22756); assay: NVS_IC_rKAR: NovaScreen (NVS) Ion Channel Assay for rat Kainic Acid Receptors (KAR) (AID 2283334; active = hit-call score of the fitted dose curve at least 0.9, where 1 is the maximum; inactive = score below 0.9)
# Method in brief: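 Radioligand displacement binding using rat forebrain membranes, 1 h incubation, filter-based scintillation counting. Screened in duplicate at 25 uM, with actives retested in concentration-response up to 50 uM; fitted against DMSO.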
# [13] = molecular target: human Peripheral-type Benzodiazepine Receptor (PBR), TSPO (gene 706) (UniProt P30536); assay: NVS_MP_hPBR: NovaScreen (NVS) Membrane Protein Assay for human Peripheral-type Benzodiazepine Receptor (PBR) (AID 2283331);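 note: hits reduce radioligand binding relative to DMSO baseline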
# Method in brief: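 Radioligand displacement on human colonic cell membranes, 1 h incubation; bound radioactivity by filtration and scintillation counting. Primary screen in duplicate at 25 uM single concentration, actives followed up in concentration series; loss of binding versus DMSO.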
# [14] = molecular target: Small conductance calcium-activated potassium channel protein 1 (Rattus norvegicus) (UniProt P70606); assay: NVS_IC_rKCaCh: NovaScreen (NVS) Ion Channel Assay for rat Potassium Channel, Ca2+ Act., VI (KCaCh) (AID 2283336)
# Method in brief: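 Radioligand binding to rat forebrain membranes, cell-free, read 1 hour after dosing by filter-based scintillation counting. Compounds first run in duplicate at 25 uM, actives then in concentration series; loss of signal vs DMSO indicates displacement.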
# [15] = molecular target: chimpanzee Androgen Receptor (AR), AR (gene 747460) (UniProt O97775); assay: NVS_NR_cAR: NovaScreen (NVS) Nuclear Receptor Binding Assay for chimpanzee Androgen Receptor (AR) (AID 2283346);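 note: radioligand displacement from AR measured by scintillation counting in a cell-free assay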
# Method in brief: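 Radioligand binding to chimpanzee AR expressed in Sf9/Sf21 cells, cell-free, measured 72 h after dosing by lysate-based scintillation counting. Loss of signal vs DMSO; initial duplicate screen at 25 uM, actives retested in concentration series.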
# [16] = molecular target: Voltage-gated inwardly rectifying potassium channel KCNH2 (Homo sapiens) (UniProt Q12809); assay: NVS_IC_hKhERGCh: NovaScreen (NVS) Ion Channel Assay for human Potassium Channel ERG (KhERGCh) (AID 2283333)
# Method in brief: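 Cell-free radioligand competition binding on hERG protein extracted from CHO cells, read by filter-based scintillation counting 0.75 h after dosing. Primary screen at 25 uM in duplicate, actives followed in concentration series. Signal loss fitted versus DMSO.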
# NCBI gene 100848466 = assay: NVS_NR_bPR: NovaScreen (NVS) Nuclear Receptor Binding Assay for bovine Progextron Receptor (PR) (AID 2283343);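 for AC50: actives lower bound radioligand signal below DMSO meaning displacement of the label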
# Method in brief: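 Bovine uterine membrane preparation; radioligand displacement read by scintillation counting 18 h after dosing. Primary screen single concentration, 25 uM, in duplicate; actives followed up in concentration series. Signal loss versus DMSO baseline.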
# [17] = molecular target: human Constitutive Androstane Receptor (CAR), NR1I3 (gene 9970) (UniProt Q14994); assay: NVS_NR_hCAR_Antagonist: NovaScreen (NVS) Nuclear Receptor Binding Assay for human Constitutive Androstane Receptor Antagonism (CAR) (AID 2283344)
# Method in brief: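 Cell-free TR-FRET binding read 1 h after dosing, antagonist mode; loss of signal versus DMSO baseline. Primary screen in duplicate at a single 25 uM; actives retested in concentration series.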
# [18] = molecular target: human Androgen Receptor (AR), AR (gene 367) (UniProt P10275); assay: NVS_NR_hAR: NovaScreen (NVS) Nuclear Receptor Binding Assay for human Androgen Receptor (AR) (AID 2283332)
# Method in brief: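 LnCAP cell-free extract; radioligand displacement read by scintillation counting after 20 h. Primary screen single concentration 25 uM in duplicate, actives then run as concentration series; loss-of-signal fitted relative to DMSO baseline.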
# Sequence of Estrogen receptor (Homo sapiens) (P03372 whole entry, looked up, the tested form may be a part): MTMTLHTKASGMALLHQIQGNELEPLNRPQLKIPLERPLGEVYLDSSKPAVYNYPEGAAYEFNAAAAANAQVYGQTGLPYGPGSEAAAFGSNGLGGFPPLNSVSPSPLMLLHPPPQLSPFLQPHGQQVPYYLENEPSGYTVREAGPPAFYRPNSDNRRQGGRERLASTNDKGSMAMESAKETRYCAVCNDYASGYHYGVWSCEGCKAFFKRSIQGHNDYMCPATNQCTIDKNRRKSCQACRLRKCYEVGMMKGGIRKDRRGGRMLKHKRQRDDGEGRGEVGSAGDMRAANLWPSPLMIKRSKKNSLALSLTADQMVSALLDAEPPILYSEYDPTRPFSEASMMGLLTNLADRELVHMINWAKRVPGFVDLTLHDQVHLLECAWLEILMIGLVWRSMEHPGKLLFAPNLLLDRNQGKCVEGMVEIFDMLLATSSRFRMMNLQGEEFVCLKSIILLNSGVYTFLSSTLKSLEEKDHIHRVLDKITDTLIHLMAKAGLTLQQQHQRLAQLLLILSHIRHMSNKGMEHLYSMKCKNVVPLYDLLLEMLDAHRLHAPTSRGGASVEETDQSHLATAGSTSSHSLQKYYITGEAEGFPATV
# Sequence of bovine Estrogen Receptor (ER), ESR1 (gene 407238) (P49884 whole entry, looked up): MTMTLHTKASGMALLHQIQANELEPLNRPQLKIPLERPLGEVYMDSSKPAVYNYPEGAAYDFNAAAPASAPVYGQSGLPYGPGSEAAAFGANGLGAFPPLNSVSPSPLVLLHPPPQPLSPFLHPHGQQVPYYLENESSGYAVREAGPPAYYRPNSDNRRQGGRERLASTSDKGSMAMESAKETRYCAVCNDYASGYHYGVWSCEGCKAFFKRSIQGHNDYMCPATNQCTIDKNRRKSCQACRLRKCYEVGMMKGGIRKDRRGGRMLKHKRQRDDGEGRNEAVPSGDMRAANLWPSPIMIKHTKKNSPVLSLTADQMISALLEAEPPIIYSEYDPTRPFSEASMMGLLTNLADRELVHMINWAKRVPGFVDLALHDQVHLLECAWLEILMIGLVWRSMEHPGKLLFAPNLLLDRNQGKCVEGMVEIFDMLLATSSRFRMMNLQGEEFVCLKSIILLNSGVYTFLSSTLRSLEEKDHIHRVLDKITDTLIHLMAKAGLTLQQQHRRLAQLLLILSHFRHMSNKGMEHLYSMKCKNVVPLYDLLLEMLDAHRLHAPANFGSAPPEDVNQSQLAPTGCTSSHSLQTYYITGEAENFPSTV
# Sequence of Small conductance calcium-activated potassium channel protein 1 (Rattus norvegicus) (P70606 whole entry, looked up): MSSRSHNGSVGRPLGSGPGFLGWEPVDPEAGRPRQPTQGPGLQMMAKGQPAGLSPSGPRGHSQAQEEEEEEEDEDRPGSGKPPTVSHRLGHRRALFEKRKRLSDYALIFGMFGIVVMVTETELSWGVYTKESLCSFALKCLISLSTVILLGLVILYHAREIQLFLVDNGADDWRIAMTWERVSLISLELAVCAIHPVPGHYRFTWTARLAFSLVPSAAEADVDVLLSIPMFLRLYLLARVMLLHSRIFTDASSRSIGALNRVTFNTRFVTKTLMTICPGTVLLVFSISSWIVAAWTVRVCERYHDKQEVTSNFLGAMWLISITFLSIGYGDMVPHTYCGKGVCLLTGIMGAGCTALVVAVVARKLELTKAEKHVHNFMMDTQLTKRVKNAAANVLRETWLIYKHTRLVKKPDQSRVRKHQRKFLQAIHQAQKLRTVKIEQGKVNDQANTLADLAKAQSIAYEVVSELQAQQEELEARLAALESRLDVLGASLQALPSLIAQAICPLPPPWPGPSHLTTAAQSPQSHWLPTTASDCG
# Sequence of rat Peripheral-type Benzodiazepine Receptor (PBR), Tspo (gene 24230) (P16257 whole entry, looked up): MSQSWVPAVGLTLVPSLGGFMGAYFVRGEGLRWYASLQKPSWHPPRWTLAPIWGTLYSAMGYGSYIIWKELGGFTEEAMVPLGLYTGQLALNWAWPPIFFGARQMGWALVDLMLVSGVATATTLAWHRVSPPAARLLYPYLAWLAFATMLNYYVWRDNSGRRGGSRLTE
# Sequence of chimpanzee Androgen Receptor (AR), AR (gene 747460) (O97775 whole entry, looked up): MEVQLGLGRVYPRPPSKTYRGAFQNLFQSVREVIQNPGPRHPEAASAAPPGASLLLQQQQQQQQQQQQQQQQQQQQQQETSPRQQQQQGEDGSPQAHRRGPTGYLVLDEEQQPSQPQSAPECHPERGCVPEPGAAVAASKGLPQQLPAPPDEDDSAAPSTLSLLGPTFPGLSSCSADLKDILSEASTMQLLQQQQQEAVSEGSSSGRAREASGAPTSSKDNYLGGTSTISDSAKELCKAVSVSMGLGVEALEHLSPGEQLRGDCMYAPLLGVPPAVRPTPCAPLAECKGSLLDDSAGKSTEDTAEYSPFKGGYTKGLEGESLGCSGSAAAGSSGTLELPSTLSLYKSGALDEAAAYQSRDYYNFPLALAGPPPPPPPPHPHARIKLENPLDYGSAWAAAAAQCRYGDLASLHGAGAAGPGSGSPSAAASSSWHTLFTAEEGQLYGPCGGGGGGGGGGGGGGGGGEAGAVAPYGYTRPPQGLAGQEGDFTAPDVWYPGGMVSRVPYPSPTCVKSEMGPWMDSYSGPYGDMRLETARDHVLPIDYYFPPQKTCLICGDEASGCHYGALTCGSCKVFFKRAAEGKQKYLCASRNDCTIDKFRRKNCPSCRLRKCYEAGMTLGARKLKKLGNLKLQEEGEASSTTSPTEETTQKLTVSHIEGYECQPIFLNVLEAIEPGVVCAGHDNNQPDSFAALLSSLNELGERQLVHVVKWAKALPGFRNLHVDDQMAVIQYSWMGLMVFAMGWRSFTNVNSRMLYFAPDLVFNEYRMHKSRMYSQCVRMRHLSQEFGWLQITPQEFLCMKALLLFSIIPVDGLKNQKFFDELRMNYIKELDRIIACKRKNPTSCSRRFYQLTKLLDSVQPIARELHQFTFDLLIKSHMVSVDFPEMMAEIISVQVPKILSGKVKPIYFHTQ
# Sequence of Voltage-gated inwardly rectifying potassium channel KCNH2 (Homo sapiens) (Q12809 whole entry, looked up): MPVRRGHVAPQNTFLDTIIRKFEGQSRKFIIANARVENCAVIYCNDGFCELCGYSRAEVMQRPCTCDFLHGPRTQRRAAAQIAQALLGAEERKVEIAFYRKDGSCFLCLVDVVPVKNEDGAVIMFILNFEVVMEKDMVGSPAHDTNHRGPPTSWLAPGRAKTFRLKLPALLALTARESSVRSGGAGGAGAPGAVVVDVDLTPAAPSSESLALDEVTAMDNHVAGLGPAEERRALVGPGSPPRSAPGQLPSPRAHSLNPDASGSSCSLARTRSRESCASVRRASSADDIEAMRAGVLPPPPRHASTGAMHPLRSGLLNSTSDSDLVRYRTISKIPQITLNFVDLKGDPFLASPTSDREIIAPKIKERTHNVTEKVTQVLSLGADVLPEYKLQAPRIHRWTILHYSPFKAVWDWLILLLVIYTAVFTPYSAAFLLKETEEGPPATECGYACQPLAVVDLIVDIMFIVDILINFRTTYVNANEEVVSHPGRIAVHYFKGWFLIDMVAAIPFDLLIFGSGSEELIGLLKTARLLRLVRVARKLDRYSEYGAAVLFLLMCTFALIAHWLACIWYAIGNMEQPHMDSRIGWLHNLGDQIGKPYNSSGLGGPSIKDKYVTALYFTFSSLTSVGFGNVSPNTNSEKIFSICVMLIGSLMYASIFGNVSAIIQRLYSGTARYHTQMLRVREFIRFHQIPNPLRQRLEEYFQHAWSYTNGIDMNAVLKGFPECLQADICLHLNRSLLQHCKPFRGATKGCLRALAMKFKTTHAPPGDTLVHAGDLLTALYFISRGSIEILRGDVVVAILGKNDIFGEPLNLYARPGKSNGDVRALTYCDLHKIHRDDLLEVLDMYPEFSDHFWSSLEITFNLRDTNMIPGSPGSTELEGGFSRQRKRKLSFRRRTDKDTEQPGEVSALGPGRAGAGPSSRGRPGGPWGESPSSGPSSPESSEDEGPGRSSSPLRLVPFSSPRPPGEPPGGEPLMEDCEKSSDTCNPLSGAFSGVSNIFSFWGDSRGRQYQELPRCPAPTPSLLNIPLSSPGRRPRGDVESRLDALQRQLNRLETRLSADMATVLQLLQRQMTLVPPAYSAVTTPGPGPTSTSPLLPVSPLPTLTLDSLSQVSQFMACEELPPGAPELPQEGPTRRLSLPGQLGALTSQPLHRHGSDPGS
# Sequence of rat Thyrotropin Releasing Hormone Receptor (TRH), Trhr (gene 25570) (Q01717 whole entry, looked up): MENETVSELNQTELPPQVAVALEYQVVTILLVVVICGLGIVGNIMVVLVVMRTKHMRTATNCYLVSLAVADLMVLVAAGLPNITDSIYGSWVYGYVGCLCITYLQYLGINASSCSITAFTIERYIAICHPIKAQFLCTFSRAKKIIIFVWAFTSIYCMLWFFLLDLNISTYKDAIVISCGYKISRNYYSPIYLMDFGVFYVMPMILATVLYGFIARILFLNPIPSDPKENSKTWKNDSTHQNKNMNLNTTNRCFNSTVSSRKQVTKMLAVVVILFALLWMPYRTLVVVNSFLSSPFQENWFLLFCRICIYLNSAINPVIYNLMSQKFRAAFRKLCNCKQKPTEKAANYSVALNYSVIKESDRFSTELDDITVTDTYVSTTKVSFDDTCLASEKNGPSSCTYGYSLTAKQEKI
# Sequence of Bile acid receptor (Homo sapiens) (Q96RI1 whole entry, looked up): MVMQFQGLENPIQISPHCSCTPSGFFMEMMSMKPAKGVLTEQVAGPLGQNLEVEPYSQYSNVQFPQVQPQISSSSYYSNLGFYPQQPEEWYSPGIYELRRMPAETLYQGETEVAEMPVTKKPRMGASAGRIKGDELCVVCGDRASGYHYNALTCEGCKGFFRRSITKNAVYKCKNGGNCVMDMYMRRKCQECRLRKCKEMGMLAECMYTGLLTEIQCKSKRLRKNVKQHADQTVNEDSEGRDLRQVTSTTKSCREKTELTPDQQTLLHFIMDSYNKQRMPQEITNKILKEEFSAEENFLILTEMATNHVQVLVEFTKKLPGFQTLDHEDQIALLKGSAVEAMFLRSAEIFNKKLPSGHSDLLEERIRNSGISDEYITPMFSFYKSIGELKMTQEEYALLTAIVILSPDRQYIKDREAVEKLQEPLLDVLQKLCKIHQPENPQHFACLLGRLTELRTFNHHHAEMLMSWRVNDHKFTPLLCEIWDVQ
structure (smiles),measurement,setting,value
Cc1ccc(-c2cc(C(F)(F)F)nn2-c2ccc(S(N)(=O)=O)cc2)cc1,outcome,[1],inactive
same,outcome,[2],inactive
same,outcome,[3],inactive
same,outcome,[4],inactive
CN(C)C(=O)NC1(c2ccccc2)CCN(CC[C@@]2(c3ccc(F)c(F)c3)CN(C(=O)c3ccccc3)CCO2)CC1,AC50,[5],2.2 µM (active)
same,AC50,[6],0.276 µM (active)
same,outcome,[7],inactive
O=C(O)CN(CC(=O)O)CC(=O)O,AC50,[8],5.7 µM (active)
same,AC50,[9],10.9 µM (active)
same,outcome,[4],inactive
CCc1nc(N)nc(N)c1-c1ccc(Cl)cc1,outcome,[1],inactive
same,AC50,[5],8.32 µM (active)
same,AC50,[10],8.29 µM (active)
same,AC50,[11],2.7 µM (active)
same,AC50,[6],2.94 µM (active)
same,outcome,[9],inactive
same,outcome,[4],inactive
O=C(Oc1ccccc1)c1cccc(C(=O)Oc2ccccc2)c1,outcome,[12],inactive
O=[Si]=O,outcome,[8],inactive
same,outcome,[2],inactive
same,outcome,[9],inactive
same,outcome,[4],inactive
CS(=O)(=O)c1ccc([C@@H](C[C@H]2CCC(=O)C2)C(=O)Nc2cnccn2)cc1Cl,outcome,[8],inactive
same,AC50,[6],0.0043 µM (active)
same,outcome,[9],inactive
same,outcome,[4],inactive
CC(COCC(C)OC(=O)c1ccccc1)OC(=O)c1ccccc1 (stereo unspecified),outcome,[13],inactive
same,AC50,[1],17 µM (active)
CCC(C)N(C)C(=O)c1cc2ccccc2c(-c2ccccc2Cl)n1 (stereo unspecified),outcome,[12],inactive
same,AC50,[5],9.12 µM (active)
same,outcome,[2],inactive
same,outcome,[3],inactive
same,outcome,[9],inactive
same,outcome,[4],inactive
Oc1ccc(O)cc1,outcome,[13],inactive
same,outcome,[9],inactive
same,outcome,[4],inactive
O=C1CCCCC1,outcome,[8],inactive
same,outcome,[9],inactive
same,outcome,[4],inactive
c1ccc2occc2c1,outcome,[14],inactive
same,outcome,[9],inactive
same,outcome,[4],inactive
Cc1cc(Cc2ccc(N)c(C)c2)ccc1N,outcome,[8],inactive
same,outcome,[13],inactive
same,outcome,[1],inactive
same,outcome,[2],inactive
same,AC50,[15],25 µM (active)
CN(C)C(=O)NC1(c2ccccc2)CCN(CCC[C@]2(c3ccc(Cl)c(Cl)c3)CCCN(C(=O)c3ccccc3)C2)CC1,AC50,[16],1.24 µM (active)
same,outcome,[14],inactive
same,AC50,[5],1.24 µM (active)
same,AC50,[6],0.0164 µM (active)
same,outcome,[9],inactive
same,outcome,[4],inactive
CCN(CC)CCOc1ccc(C(=C(Cl)c2ccccc2)c2ccccc2)cc1,AC50,[13],0.672 µM (active)
same,outcome,[13],inactive
same,AC50,[5],1.02 µM (active)
same,outcome,[11],inactive
same,AC50,[6],1.82 µM (active)
same,AC50,NCBI gene 100848466,11.6 µM (active)
same,AC50,[17],34 µM (active)
same,AC50,[15],4.82 µM (active)
same,AC50,[7],13.5 µM (active)
Cc1cc(SC2=C(O)C[C@@](CCc3ccc(N)cc3)(C(C)C)OC2=O)c(C(C)(C)C)cc1CO,AC50,[18],9.33 µM (active)
same,outcome,[16],inactive
same,outcome,[1],inactive
CC(C)COC(=O)CCCCC(=O)OCC(C)C,outcome,[12],inactive
CC(C)(O)c1ccc(CNC(=O)c2cccnc2Oc2ccc(F)cc2)cc1,AC50,[13],8.65 µM (active)
same,AC50,[1],4.31 µM (active)
O=C1OC(c2ccc(O)cc2)(c2ccc(O)cc2)c2ccccc21,outcome,[14],inactive
same,outcome,NCBI gene 100848466,inactive
COc1ccc(OC(F)(F)F)cc1CN[C@H]1CCCN[C@H]1c1ccccc1,outcome,[14],inactive
same,AC50,[5],1.24 µM (active)
same,AC50,[6],7.67 µM (active)
same,outcome,[17],inactive
same,outcome,[9],inactive
same,AC50,[7],40.2 µM (active)
CCCCCCC(CCCCCCCCCCC(=O)OCC(COC(C)=O)OC(C)=O)OC(C)=O (stereo unspecified),outcome,[13],inactive
same,outcome,[16],inactive
same,outcome,[9],inactive
same,outcome,[4],inactive
COC(=O)[C@H]1[C@H]2C[C@@H]3c4[nH]c5cc(OC)ccc5c4CCN3C[C@H]2C[C@@H](OC(=O)c2cc(OC)c(OC)c(OC)c2)[C@@H]1OC,outcome,[16],inactive
same,AC50,[5],6.93 µM (active)
same,AC50,[15],19.2 µM (active)
COC(=O)CCC(=O)OC,outcome,[12],inactive
same,outcome,[9],inactive
same,outcome,[4],inactive
CC(=O)[C@@]1(O)CC[C@H]2[C@@H]3CCC4=CC(=O)CC[C@]4(C)[C@H]3CC[C@@]21C,outcome,[8],inactive
same,AC50,NCBI gene 100848466,0.467 µM (active)
same,AC50,[2],15.4 µM (active)
same,outcome,[2],inactive
same,AC50,[15],0.49 µM (active)
same,outcome,[15],inactive
C#CC(O)C(CC)CCCC (stereo unspecified),outcome,[8],inactive
Cn1cnc2c1c(=O)[nH]c(=O)n2C,outcome,[16],inactive
same,outcome,[6],inactive
